Results published in the supplement of paper PMC11732987, “Enantioselective OTUD7B fragment discovery through chemoproteomics screening and high-throughput optimisation” (Communications Chemistry, 2025).

Key:
Assay in all cases: log2 ratio of Biotin-Ahx-Ub-VS probe labelling (fragment/DMSO); higher = less target engagement (more negative = stronger competition), active = hit call of the paper (q ≤ 0.05, log2 ratio ≤ -1)
Details in all cases: compound concentration: 200 uM; treatment time: 3 h
USP19 = molecular target: T1, USP19 (UniProt O94966)
T1 sequence (whole entry): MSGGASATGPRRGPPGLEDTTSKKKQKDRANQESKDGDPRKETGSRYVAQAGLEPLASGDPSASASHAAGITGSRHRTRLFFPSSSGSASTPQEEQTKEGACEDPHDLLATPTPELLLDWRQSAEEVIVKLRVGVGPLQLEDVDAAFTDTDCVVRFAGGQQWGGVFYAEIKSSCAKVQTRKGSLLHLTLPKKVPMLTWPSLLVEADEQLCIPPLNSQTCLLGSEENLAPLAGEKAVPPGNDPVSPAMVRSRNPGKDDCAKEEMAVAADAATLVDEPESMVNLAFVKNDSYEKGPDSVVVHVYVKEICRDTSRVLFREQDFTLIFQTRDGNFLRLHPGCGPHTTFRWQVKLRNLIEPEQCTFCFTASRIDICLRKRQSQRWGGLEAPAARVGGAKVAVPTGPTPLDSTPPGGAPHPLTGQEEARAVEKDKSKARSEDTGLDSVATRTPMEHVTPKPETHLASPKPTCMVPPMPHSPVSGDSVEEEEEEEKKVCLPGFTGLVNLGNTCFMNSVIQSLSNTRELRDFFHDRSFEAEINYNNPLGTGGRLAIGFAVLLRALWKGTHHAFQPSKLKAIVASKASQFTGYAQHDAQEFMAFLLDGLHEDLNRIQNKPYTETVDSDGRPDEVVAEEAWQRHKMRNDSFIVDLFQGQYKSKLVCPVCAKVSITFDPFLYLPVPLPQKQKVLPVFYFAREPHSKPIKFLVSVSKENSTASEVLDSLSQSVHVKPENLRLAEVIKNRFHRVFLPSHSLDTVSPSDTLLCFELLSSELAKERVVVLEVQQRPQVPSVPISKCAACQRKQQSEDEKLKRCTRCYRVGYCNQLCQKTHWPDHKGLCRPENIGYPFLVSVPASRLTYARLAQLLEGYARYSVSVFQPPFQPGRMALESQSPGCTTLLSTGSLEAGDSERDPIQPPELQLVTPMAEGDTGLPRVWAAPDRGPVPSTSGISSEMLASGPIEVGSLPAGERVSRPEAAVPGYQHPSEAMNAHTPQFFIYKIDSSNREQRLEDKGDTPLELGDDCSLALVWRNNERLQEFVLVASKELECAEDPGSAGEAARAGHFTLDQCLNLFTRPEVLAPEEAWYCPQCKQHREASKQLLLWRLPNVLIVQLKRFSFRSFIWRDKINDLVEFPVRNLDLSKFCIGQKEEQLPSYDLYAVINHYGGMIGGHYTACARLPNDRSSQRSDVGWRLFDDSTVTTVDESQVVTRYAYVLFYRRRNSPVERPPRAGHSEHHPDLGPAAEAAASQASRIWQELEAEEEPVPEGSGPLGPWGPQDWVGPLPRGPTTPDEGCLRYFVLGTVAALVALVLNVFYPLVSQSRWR
Procedure, shortened: (§1)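 Labelling with Biotin-Ahx-Ub-VS (0.5 µM final, 1 h) followed a 3 h triplicate treatment of HEK293T lysate (495 µg per sample, Tris/CHAPS/IGEPAL buffer with protease inhibitors) with fragment at 200 µM or vehicle. Labelled DUBs were NeutrAvidin-enriched, digested with LysC and trypsin, and run by diaPASEF LC-MS/MS. The values, average log2 fragment/vehicle ratios by unpaired t-test, come from global-median-normalised Spectronaut label-free quantities. Proteins with ≥2 unique peptides were used.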

USP22 = molecular target: T2, USP22 (UniProt Q9UPT9)
T2 sequence (whole entry): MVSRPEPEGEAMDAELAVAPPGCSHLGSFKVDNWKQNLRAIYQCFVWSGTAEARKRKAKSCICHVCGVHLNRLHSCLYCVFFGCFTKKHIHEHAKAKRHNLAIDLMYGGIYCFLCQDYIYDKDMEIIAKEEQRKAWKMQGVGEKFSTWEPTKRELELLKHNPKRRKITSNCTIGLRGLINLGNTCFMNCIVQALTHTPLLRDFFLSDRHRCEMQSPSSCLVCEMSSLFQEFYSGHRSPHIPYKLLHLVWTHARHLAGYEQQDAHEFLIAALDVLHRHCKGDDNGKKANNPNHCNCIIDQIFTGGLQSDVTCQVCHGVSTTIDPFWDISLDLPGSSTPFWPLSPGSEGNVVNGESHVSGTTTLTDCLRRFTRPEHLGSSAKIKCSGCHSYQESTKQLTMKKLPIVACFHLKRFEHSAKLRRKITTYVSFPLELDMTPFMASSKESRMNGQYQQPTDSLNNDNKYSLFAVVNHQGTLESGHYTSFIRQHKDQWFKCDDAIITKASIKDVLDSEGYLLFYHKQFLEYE
Procedure, shortened: as §1

USP24 = USP24 (UniProt Q9UPU5)
Sequence of USP24 (Q9UPU5 whole entry): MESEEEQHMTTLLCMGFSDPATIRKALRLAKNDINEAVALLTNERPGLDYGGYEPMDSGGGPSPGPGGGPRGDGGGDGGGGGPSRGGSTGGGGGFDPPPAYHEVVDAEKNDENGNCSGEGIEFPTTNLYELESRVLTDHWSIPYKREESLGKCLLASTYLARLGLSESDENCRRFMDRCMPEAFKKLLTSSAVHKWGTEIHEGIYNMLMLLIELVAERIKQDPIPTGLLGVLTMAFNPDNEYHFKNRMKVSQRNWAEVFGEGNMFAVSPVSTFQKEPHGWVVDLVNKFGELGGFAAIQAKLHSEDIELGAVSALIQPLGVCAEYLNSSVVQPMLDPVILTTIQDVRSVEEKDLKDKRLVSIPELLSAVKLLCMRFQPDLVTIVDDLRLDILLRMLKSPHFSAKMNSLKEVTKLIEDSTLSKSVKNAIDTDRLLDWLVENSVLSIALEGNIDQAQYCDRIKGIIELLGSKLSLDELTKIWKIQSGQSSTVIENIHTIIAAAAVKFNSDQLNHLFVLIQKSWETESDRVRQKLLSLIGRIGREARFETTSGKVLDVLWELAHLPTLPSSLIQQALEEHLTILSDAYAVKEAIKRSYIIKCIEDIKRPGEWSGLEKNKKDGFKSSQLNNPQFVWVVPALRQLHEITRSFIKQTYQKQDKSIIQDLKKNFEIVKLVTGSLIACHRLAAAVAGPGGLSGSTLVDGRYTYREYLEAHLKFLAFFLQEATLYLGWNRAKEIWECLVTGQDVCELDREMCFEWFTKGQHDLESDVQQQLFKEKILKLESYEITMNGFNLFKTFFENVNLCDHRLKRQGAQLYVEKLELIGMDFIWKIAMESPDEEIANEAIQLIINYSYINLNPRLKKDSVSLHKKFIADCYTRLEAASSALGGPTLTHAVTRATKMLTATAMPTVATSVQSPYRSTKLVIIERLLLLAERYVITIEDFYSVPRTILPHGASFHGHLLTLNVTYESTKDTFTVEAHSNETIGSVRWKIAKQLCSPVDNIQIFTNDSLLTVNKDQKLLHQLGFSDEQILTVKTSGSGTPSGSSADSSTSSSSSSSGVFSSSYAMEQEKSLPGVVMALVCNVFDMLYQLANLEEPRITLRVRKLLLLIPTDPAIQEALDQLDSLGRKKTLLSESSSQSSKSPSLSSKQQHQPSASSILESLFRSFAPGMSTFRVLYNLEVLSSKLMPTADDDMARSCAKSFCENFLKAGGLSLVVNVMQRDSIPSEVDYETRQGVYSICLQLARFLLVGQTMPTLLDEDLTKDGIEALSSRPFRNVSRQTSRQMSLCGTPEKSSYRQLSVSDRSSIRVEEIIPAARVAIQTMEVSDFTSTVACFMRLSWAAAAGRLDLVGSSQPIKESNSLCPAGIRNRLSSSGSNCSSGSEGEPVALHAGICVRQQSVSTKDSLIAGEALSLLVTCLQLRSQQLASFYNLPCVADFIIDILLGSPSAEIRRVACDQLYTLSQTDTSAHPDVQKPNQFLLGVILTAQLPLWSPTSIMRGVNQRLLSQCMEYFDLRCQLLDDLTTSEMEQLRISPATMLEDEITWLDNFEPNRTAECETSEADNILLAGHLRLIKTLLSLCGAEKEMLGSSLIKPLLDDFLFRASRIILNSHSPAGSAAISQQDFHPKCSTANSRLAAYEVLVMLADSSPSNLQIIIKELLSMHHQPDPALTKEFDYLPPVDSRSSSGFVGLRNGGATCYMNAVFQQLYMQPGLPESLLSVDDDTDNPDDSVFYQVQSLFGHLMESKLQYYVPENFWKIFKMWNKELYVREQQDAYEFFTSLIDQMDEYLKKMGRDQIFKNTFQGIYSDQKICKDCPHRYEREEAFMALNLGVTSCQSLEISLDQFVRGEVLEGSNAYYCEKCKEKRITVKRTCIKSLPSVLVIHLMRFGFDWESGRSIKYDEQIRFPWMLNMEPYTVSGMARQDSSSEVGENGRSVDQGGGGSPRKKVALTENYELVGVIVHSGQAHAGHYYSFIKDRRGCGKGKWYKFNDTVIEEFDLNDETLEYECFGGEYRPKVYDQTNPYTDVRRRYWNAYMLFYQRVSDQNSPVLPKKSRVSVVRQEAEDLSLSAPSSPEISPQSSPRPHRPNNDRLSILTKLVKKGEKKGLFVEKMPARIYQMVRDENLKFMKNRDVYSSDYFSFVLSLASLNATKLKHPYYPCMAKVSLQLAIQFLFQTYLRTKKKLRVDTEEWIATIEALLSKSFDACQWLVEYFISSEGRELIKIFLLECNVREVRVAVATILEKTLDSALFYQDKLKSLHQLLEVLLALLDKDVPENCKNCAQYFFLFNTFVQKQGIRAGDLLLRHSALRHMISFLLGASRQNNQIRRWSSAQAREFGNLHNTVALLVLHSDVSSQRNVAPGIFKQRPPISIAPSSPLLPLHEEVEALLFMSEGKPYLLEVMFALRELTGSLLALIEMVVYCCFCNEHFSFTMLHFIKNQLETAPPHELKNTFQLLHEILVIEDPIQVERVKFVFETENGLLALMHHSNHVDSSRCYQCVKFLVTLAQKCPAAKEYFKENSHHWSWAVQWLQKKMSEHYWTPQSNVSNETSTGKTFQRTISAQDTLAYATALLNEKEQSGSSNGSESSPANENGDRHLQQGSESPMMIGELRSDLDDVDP
Procedure, shortened: as §1

USP25 = molecular target: T3, USP25 (UniProt Q9UHP3)
T3 sequence (whole entry): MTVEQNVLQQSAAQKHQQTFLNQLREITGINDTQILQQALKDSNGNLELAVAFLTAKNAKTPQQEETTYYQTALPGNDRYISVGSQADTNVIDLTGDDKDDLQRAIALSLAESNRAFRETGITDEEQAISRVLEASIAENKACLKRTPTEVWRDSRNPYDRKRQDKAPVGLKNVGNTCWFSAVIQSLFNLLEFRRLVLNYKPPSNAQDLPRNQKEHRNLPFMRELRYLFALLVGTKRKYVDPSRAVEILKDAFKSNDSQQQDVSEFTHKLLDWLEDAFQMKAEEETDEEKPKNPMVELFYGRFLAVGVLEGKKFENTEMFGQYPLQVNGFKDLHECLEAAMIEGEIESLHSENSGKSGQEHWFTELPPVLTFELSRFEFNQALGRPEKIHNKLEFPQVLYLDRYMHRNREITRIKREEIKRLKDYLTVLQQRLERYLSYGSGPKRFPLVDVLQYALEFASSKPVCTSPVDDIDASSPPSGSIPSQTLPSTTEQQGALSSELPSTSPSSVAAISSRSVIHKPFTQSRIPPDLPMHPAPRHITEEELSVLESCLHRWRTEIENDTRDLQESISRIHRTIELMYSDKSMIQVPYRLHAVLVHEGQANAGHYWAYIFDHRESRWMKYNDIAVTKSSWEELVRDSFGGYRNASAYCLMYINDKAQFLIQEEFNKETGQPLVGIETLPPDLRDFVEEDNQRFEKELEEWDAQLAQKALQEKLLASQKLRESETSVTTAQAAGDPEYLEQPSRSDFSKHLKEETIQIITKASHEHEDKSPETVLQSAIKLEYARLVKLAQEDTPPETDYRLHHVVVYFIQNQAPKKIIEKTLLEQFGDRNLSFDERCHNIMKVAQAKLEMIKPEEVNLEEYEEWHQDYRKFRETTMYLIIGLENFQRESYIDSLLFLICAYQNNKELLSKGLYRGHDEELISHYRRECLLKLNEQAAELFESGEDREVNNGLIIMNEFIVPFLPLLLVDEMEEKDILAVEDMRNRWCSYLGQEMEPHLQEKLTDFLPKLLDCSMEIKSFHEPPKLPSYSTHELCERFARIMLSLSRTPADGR
Procedure, shortened: as §1

USP28 = molecular target: T4, USP28 (UniProt Q96RU2)
T4 sequence (whole entry): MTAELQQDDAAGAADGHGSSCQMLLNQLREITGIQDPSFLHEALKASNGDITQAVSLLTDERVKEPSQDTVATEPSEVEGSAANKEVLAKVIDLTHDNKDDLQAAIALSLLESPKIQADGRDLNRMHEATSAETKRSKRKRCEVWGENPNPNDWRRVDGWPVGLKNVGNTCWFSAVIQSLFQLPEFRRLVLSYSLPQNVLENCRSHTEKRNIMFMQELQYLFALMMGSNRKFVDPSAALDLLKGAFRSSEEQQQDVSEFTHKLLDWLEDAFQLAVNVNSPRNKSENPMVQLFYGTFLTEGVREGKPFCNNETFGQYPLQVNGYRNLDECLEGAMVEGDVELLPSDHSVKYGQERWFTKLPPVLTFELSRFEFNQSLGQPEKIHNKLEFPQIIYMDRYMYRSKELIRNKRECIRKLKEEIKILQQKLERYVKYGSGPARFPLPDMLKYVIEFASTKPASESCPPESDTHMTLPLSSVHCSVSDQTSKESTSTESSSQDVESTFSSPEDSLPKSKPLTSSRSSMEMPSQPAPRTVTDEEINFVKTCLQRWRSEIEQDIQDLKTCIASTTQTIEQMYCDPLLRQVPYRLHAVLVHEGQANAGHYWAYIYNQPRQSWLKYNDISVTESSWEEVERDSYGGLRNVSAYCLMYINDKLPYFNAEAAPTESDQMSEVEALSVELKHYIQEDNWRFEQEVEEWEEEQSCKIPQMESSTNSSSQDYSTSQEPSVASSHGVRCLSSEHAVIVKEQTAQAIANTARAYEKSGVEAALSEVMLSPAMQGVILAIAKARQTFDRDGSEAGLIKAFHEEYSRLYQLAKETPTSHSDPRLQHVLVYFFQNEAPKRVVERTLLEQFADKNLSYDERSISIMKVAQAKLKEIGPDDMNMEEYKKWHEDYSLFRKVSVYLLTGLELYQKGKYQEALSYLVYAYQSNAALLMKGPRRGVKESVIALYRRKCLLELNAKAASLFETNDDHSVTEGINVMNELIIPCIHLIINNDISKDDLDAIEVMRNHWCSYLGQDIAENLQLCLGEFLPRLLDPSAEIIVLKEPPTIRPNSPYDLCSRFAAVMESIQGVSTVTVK
Procedure, shortened: as §1

Measured: log2 ratio of Biotin-Ahx-Ub-VS probe labelling

CC(NC(=O)CCl)c1cccc(Cl)c1 (stereo not given)
inactive: USP19 -0.35 | USP22 -0.146 | USP24 -0.342 | USP25 -0.639 | USP28 -0.845
